Compound activity deposited in PubChem by National Center for Advancing Translational Sciences (NCATS).
In the library only some 10% were active in any assay of this set; here they are far more common.
RORg inh: qHTS for inhibitors of ROR gamma transcriptional activity; Potency, µM (doses to about 53.6 µM), for the others: top-dose activity change, negative = inhibition, most hits filed as inhibitors; Nuclear receptor ROR-gamma (Mus musculus), P51450; AID 2551, 2010; 310,000 compounds, 5.4% hits; Drosophila S2 Gal4-RORgamma UAS-luciferase reporter, 20 h; note: % is set by controls: 0 for no effect and ±100 for the full control effect; nearly all actives have a fitted effect of over 60% in size
Target sequence (P51450 whole entry, looked up, the tested form may be a part): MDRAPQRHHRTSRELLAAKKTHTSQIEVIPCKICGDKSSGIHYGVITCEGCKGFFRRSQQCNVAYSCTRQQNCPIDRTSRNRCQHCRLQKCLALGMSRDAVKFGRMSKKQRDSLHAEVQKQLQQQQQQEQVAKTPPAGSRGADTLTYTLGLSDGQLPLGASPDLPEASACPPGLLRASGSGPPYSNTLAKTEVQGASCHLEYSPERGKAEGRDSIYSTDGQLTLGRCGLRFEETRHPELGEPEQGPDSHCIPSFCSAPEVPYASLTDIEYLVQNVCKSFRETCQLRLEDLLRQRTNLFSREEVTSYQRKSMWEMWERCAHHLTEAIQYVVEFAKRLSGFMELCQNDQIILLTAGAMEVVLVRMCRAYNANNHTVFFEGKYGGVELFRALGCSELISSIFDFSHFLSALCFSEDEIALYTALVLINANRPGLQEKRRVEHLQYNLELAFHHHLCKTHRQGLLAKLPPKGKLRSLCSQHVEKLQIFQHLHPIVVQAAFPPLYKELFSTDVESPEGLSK
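Using a luciferase readout, inhibitors were identified by reduced reporter activity in Drosophila cells coexpressing a copper-inducible Gal4–ROR gamma fusion and UAS-driven Photinus luciferase, incubated 20 hr after 700 uM copper sulfate.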
VP16 counter: VP16 counterscreen qHTS for inhibitors of ROR gamma transcriptional activity; Potency, µM (titrated, usually from 53.6 µM), for inactives: at the highest dose activity, negative = inhibition, most hits filed as inhibitors; 310,000 compounds, 3.5% hits; Drosophila S2 Gal4-VP16 UAS-luciferase, luminescence, 20 h;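 note: Gal4-VP16 expression switched on by copper sulfate through the metallothionein promoter; % is set by controls: 0 for no effect and ±100 for the full control effect; nearly all actives have a fitted effect of over 50% in size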
ELG1 DNA repair: qHTS screen for small molecules that inhibit ELG1-dependent DNA repair in human embryonic kidney (HEK293T) cells expressing luciferase-tagged ELG1; HEK293T ELG1-luciferase reporter, luminescence, 16 h; DNA damage induced by 5-fluorouridine; Potency, µM (doses to about 46.1 µM), for the others: top-dose activity change, negative = inhibition, most hits filed as inhibitors; 330,000 compounds, 2.3% hits; note: % is set by controls: 0 for no effect and ±100 for the full control effect; nearly all actives have a fitted effect of over 55% in size
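Reporter activity after DNA damage by 5-fluorouridine is monitored. Compound-treated cells incubate 16 hr at 37 °C, then ONE-Glo is added for 30 min before luminescence reading.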
SW480 rerep: A quantitative high throughput screen for small molecules that induce DNA re-replication in SW480 colon adenocarcinoma cells | SW480 DNA re-replication, Hoechst DNA content imaging, 48 h | Potency, µM (titrated, usually from 46.1 µM), inactives show at the highest dose re-replication activation, actives largely listed as activators | 340,000 compounds, 1.8% hits; note: % of control where 0% means no effect; nearly all actives have a fitted effect of over 55% in size
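SW480 cells exposed to compounds for 48 hr at 37 C, 5% CO2, then Hoechst-stained 40 min. Nuclear DNA content imaged by fluorescence scanning (405 nm excitation, 500-530 nm emission); re-replication scored as increased high-intensity nuclei.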
MCF10A rereplic: A quantitative high throughput screen for small molecules that induce DNA re-replication in MCF 10a normal breast cells | MCF 10A DNA re-replication, Hoechst nuclear intensity, 48 h | Potency, µM (highest dose often 46.1 µM), without a hit: top-dose activity, positive = re-replication, usual class: activators | 350,000 compounds, 2.9% hits | AID 624296, 2012; note: % of control where 0% means no effect; nearly all actives have a fitted effect of over 50% in size
* hit, by the source's call; ? = inconclusive; nt = no result given; [ ] = another dose, or the depositor's remark. Calls come from the whole dose curve; as a rule, active = well fitted curve in the direction sought with a large enough effect; inconclusive = small, poorly fitted or top-dose-only effect, or another doubt; inactive = no such curve, though single readings can be large; an effect the other way counts as inactive or inconclusive. Potency is the fitted concentration of half-maximal effect.

SMILES	RORg inh	VP16 counter	ELG1 DNA repair	SW480 rerep	MCF10A rereplic
CCn1c(CNC(=O)COc2ccc(C(C)C)cc2)nnc1SCC(=O)Nc1ccccc1C(C)C	31%	20µM*	?	0%	?
CN(C)c1ccc(Nc2ccc([N+](=O)[O-])cn2)cc1	25%	5%	?	?	4%
CCN(CC)c1ccc(-c2nn3c(-c4n[nH]c5c4CCC5)nnc3s2)cc1	-24%	3%	1%	1.8µM*	1.5µM*
Cc1cc(C)c2[nH]c(O)c(N=NC(=S)NCC3CCCO3)c2c1 (stereo unspecified)	5µM*	7.1µM*	?	13%	13%
CCCn1c(SCC(=O)N2CCc3ccccc3C2)nc(O)cc1=O	nt	nt	26%	14%	8%
O=C(c1ccco1)N(CCCN1CCOCC1)c1nc(-c2ccc(Cl)cc2)cs1	-42%	-20%	21µM*	?	10µM*
CCn1c(=S)[nH]c2cc(C(=O)OC)ccc2c1=O	13µM*	11µM*	1%	-2%	14%
Cc1ccc(C(=O)C(C(=O)/C=C/c2ccccc2)=C2SCCCS2)cc1	3.5µM*	14µM*	18µM*	?	21µM*
Cc1cccc(OCCn2c(-c3ccco3)nc3ccccc32)c1	16µM*	-2%	?	6.5µM*	252%[0.0737 µM]
CC(C)(C)c1ccc(/C=C/C(=O)Nc2cccnc2)cc1	8%	-10%	?	-1%	?
O=S(=O)(c1cccc(NC(=S)N2CCN(c3cccc(Cl)c3)CC2)c1)C(F)F	13µM*	?	-6%	3%	?
COc1ccc(OC)c(NC(=O)C2CCCN(S(=O)(=O)c3cccc4nsnc34)C2)c1 (stereo unspecified)	9%	-2%	21µM*	-4%	-3%
COc1ccc(CNC(=O)C(CCSC)NS(=O)(=O)c2ccccc2F)cc1 (stereo unspecified)	23%	20%	-4%	-6%	1%
COc1ccc(N2CCN(C(=O)c3cccc4nc(C)oc34)CC2)cc1	26%	-16%	?	-8%	-1%
CC(=O)Nc1cccc(OCC(O)Cn2c(C)nc3ccccc32)c1 (stereo unspecified)	?	-10%	?	-8%	1%
O=c1[nH]cnc2scc(-c3ccccc3)c12	28%	6%	1%	0%	-6%
Cc1cccc(Sc2ccc([N+](=O)[O-])cc2[N+](=O)[O-])n1	-36%	-26%	7%	5%	?
CC(=O)c1cc(-c2ccccc2)n(CC(=O)Nc2cc(C)cc(C)c2)c1C	-9%	-8%	12%	-3%	?
CC(C)(C)c1ccc(S(=O)(=O)N2CCCCC2C(=O)NCc2ccccn2)cc1 (stereo unspecified)	?	2.5µM*	?	4%	0%
CN(c1ccccc1)S(=O)(=O)c1cccc(C(=O)NNC(=O)c2ccccc2)c1	27%	-23%	?	-3%	10%
CC(=O)N1CCN(Cc2nc3cc(NC(=O)c4cccc(Br)c4)ccc3n2C)CC1	-3%	-4%	8.2µM*	-22%	0%
CC(C)c1c(C(=O)N/N=C/c2cccc(OCc3ccccc3)c2)nnn1-c1nonc1N	?	-2%	-19%	-17%	16µM*
CCCC(=O)NC(=S)Nc1ccc(N2CCOCC2)c(Cl)c1	13µM*	?	?	-7%	2%
CCOC(=O)c1c(SCCN2CCCCC2)n(-c2ccccc2)c(=S)n(-c2ccccc2)c1=O	nt	nt	nt	12µM*	9.2µM*
CS(=O)(=O)N(CC(=O)N1CCN(c2cccc(Cl)c2)CC1)C1CCCCC1	2%	-13%	-7%	-1%	2%
SMILES	RORg inh	VP16 counter	ELG1 DNA repair	SW480 rerep	MCF10A rereplic
Cc1ccccc1NC(=O)c1ccc(Cl)c(NC(=O)c2ccncc2)c1	14%	17%	-17%	-691%	3%
CC(Oc1ccccc1C(N)=O)C(=O)Nc1ccc(S(=O)(=O)N2CCCC2)cc1 (stereo unspecified)	nt	nt	?	0%	3%
COc1cc(C(=O)COC(=O)c2cc([N+](=O)[O-])ccc2N2CCOCC2)ccc1OC(F)F	nt	nt	?	-2%	10%
O=C(COc1ccc(F)cc1)Nc1ccccc1N1CCOCC1	nt	nt	-12%	-1%	5%
O=C(O)c1ccc(S(=O)(=O)N[C@H](Cc2ccccc2)C(=O)O)cc1	-17%	-11%	nt	nt	nt
Cc1cccc(N2C(=O)C(Oc3ccc(Cl)cc3Cl)C2C=O)c1C (stereo unspecified)	-3%[10 µM]	?	6%	?	18µM*
COc1ccc(-n2nnnc2-c2cccc(OC)c2)cc1	-3%	-3%[0.365 µM]	29%	3.3µM*	4.1µM*
COc1ccc(/C=N/NC(=S)NCC2CCCO2)cc1 (stereo unspecified)	2.8µM*	11µM*	7%	-2%	1%
Clc1cccc(-c2ccc(-c3nc4ccccn4c3NCc3ccccc3)cc2)c1	nt	nt	?	?	16µM*
CCOc1ccc(N2CC(C(=O)NCCc3ccc(S(N)(=O)=O)cc3)CC2=O)cc1 (stereo unspecified)	5%	4%	5%	15%	-5%
Cc1ccc2nc(-c3ccccc3)c(CN3CCOCC3)n2c1	4%	?	-6%	-13%	0.65µM*
CC1CN(C(=S)NC(=O)c2ccc(Cl)cc2)CC(C)O1 (stereo unspecified)	1.6µM*	0.79µM*	2%	1%	9%
O=C1C(=O)N(Cc2ccccc2)C(=O)N1CCOc1ccccc1	22%	13%	-11%	?	13µM*
CCOC(=O)Cc1csc(N/N=C/c2ccc(C(F)(F)F)cc2)n1	0.71µM*	?	?	-1%	-5%
C=CCn1c(SCC(=O)Nc2sccc2C(N)=O)nc2sc(C)c(C)c2c1=O	10%	22%	8%	2%	9%
Cc1ccc(NC(=O)COC(=O)C2(CC(=O)NC(C)(C)C)CCCC2)cc1C	nt	nt	?	1%	21%
O=C(/C=C/c1ccccc1)Nc1scc(-c2ccccc2)c1C(=O)O	-33%	?	?	-1%	-1%
